In the library only some 9.3% were active in any assay of this set; here they are far more common.
ELG1 DNA repair = qHTS screen for small molecules that inhibit ELG1-dependent DNA repair in human embryonic kidney (HEK293T) cells expressing luciferase-tagged ELG1; HEK293T ELG1-luciferase reporter, luminescence, 16 h; DNA damage induced by 5-fluorouridine; Potency, µM (series often up to 46.1 µM), most hits filed as inhibitors; actives 2.3% (n = 330,000); note: nearly all actives have a fitted effect of over 55% in size
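HEK293T cells expressing luciferase-tagged ELG1 (2,000/well) received 5-Fluorouridine plus compound or DMSO for 16 hr at 37 °C. Luciferase was read by ONE-Glo luminescence after 30 min at room temperature.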
FLuc counter = qHTS profiling assay for firefly luciferase inhibitor/activator using purifed enzyme and Km concentrations of substrates (counterscreen for miR-21 project); Potency, µM (top dose mostly 57.5 µM), most hits filed as inhibitors; AID 588342, 2011; actives 6.9% (n = 360,000); purified FLuc, Km substrates, luminescence inhibition; Luciferin 4-monooxygenase (Photinus pyralis), P08659; note: nearly all actives have a fitted effect of over 55% in size
Target sequence (P08659 whole entry, looked up): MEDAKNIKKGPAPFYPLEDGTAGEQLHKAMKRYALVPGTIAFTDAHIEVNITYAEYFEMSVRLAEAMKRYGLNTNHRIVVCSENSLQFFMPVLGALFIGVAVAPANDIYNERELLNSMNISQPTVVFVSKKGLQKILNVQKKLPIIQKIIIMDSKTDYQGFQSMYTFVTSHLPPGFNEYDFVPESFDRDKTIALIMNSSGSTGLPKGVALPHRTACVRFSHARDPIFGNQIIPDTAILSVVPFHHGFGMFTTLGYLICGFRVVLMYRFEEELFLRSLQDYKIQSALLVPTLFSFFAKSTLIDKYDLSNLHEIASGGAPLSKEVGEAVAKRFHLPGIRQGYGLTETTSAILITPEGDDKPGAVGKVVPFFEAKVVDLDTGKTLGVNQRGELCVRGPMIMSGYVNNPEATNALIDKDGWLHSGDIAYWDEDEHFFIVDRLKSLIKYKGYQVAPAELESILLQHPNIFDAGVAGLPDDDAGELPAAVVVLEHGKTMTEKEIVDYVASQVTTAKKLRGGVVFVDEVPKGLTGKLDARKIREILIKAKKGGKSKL
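Purified P. pyralis luciferase, 10 nM final, with Km-level 10 uM D-luciferin and 10 uM ATP in 50 mM Tris acetate pH 7.5, 10 mM Mg acetate, 0.01% Tween-20, 0.05% BSA; 6-point qHTS titration about 60 µM downward; luminescence read.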
NPC1 promoter act = qHTS Assay for NPC1 Promoter Activators; Huh7 NPC1 promoter luciferase reporter, 24 h; Potency, µM (titrated, usually from 9.22 µM), most hits filed as activators; actives 2.4% (n = 320,000); note: nearly all actives have a fitted effect of over 60% in size
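Compounds in DMSO were transferred onto Huh7 NPC1-luciferase reporter cells pre-incubated 2 h; after 24 h at 37 °C, Amplite reagent was dispensed and luminescence recorded 10 min later.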
Rab9 promoter act = qHTS Assay for Rab9 Promoter Activators; AID 485297, 2010; Huh7 Rab9 promoter-luciferase reporter, luminescence, 24 h; actives 2.8% (n = 320,000); Potency, µM (titrated, usually from 9.22 µM), actives largely listed as activators; note: nearly all actives have a fitted effect of over 60% in size
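Using Huh7 cells stably transfected with Rab9 promoter–luciferase, compounds were incubated 24 h at 37 °C, 5% CO2; luciferase luminescence was read 10 min after reagent addition.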
ELG1 genotox = qHTS screen for small molecules that induce genotoxicity in human embryonic kidney (HEK293T) cells expressing luciferase-tagged ELG1. AID 504466, 2011. actives 1.3% (n = 330,000). Potency, µM (top dose mostly 46 µM), most hits filed as activators. HEK293T ELG1-luciferase reporter, luminescence, 16 h; note: nearly all actives have a fitted effect of over 60% in size
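Screening used a luciferase reporter fused to human ELG1 in HEK293T cells. Luminescence was read on a CCD plate imager after 16 hr exposure and 30 min ONE-Glo incubation.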
SMN2 splice up = qHTS Assay for Enhancers of SMN2 Splice Variant Expression | HEK293 SMN2-luciferase splicing reporter, luminescence, 30-36 h | Potency, µM (doses to about 46.1 µM), actives largely listed as activators | actives 2.8% (n = 210,000); note: nearly all actives have a fitted effect of over 55% in size
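qHTS luciferase splicing reporter: luminescence rises when SMN2 exon 7 is included in transfected HEK293 cells. Compound exposure lasted 30-36 h at 37C, with 4.5 mM final sodium butyrate as control, followed by a ONE-Glo read.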
Large screens that a line does not name were inactive. Calls come from the whole dose curve; as a rule, active = well fitted curve in the direction sought with a large enough effect; inconclusive = small, poorly fitted or top-dose-only effect, or another doubt; inactive = no such curve, though single readings can be large; an effect the other way counts as inactive or inconclusive.

Cc1ccc(OCC(=O)NCC(=O)Nc2ccc(F)cc2)c([N+](=O)[O-])n1	none
Cn1c(/C=N/c2nc3ccccc3[nH]2)nc2ccccc21	none
COc1ccc(-c2cccc(NC(=O)c3ccc4c(c3)OCO4)c2)nn1	ELG1 DNA repair inconclusive, FLuc counter 15µM (no result: SMN2 splice up)
COc1ccc(/C=N/N(C(C)=O)c2nc(-c3ccc(C)cc3)cs2)cc1	none
COc1ccc(-c2c(C(C)=O)c(C)nc3sc4c(c23)NC(c2ccccc2)NC4=O)cc1 (stereo not given)	none
CC(=O)NC1=NC(=O)/C(=C/c2cc(C)n(-c3cccc(C(=O)O)c3)c2C)S1	FLuc counter 15µM (no result: SMN2 splice up)
C(=N\Nc1ccccn1)/c1ccc2c(c1)OCCO2	ELG1 DNA repair inconclusive, FLuc counter 1.7µM, NPC1 promoter act 1.3µM, Rab9 promoter act 0.56µM, ELG1 genotox 2.1µM, SMN2 splice up 2.5µM
CS(=O)(=O)n1nc(-c2ccc(Cl)cc2)nc1SCc1ccccc1	ELG1 DNA repair inconclusive, NPC1 promoter act inconclusive, Rab9 promoter act inconclusive, ELG1 genotox 15µM (no result: FLuc counter)
COc1ccc(C2=CC(=O)C[C@H](c3ccc(F)cc3)C2)cc1F	ELG1 DNA repair inconclusive (no result: SMN2 splice up)
O=[N+]([O-])c1ccc2nc(-c3ccc(Cl)cc3)n(OCc3ccccc3)c2c1	ELG1 DNA repair inconclusive, FLuc counter 12µM, NPC1 promoter act inconclusive, Rab9 promoter act inconclusive, ELG1 genotox inconclusive
O=C(COc1ccc2c(-c3ccccc3)cc(=O)oc2c1)N[C@@H](Cc1c[nH]c2ccc(O)cc12)C(=O)O	FLuc counter inconclusive (no result: SMN2 splice up)
Cc1csc(Nc2cccc3ccccc23)n1	ELG1 DNA repair inconclusive, FLuc counter inconclusive
CCc1nnc(NC(=O)c2nc(Cl)ccc2Cl)s1	none (no result: SMN2 splice up)
O=C(COc1ccccc1[N+](=O)[O-])Nc1ccc(-c2nc3ccccc3s2)cc1	none (no result: ELG1 DNA repair, NPC1 promoter act, Rab9 promoter act, ELG1 genotox, SMN2 splice up)
Cc1ccc(Cc2nnc3n(-c4ccccc4)nc(C(=O)c4ccccc4)n3c2=O)cc1	ELG1 DNA repair 21µM (no result: SMN2 splice up)
CC1CCc2c(sc3nc(-c4cc5ccccc5oc4=O)nc(Cl)c23)C1 (stereo not given)	FLuc counter 2.39µM (no result: ELG1 DNA repair, NPC1 promoter act, Rab9 promoter act, ELG1 genotox)
O=C1C2C3c4ccccc4C(Br)(c4ccccc43)C2C(=O)N1c1ccccc1O (stereo not given)	none
CCOc1cc(/C=C(\C#N)c2nc3ccccc3[nH]2)ccc1OC(C)C(=O)O (stereo not given)	FLuc counter 27µM (no result: SMN2 splice up)
COC(=O)c1ccccc1NC(=O)c1cnc2sc(N3CCOCC3)nn2c1=O	none (no result: ELG1 DNA repair, NPC1 promoter act, Rab9 promoter act, ELG1 genotox, SMN2 splice up)
COc1ccc(OC)c(CCNC(=O)CS(=O)(=O)Cc2nc(-c3ccccc3C)oc2C)c1	ELG1 DNA repair inconclusive
COC(=O)c1ccc(-c2nc3ccc(C)cc3o2)cc1	ELG1 DNA repair inconclusive, FLuc counter 1.2µM, NPC1 promoter act inconclusive, Rab9 promoter act inconclusive, ELG1 genotox inconclusive, SMN2 splice up 4.5µM
O=C1N/C(=N/N=C/c2ccccc2O)SC1Cc1ccc(F)cc1 (stereo not given)	ELG1 DNA repair inconclusive (no result: SMN2 splice up)
O=C(Nc1ccccc1Br)c1ccc(N2CCCC2=O)cc1	ELG1 DNA repair inconclusive, FLuc counter 15.1µM, NPC1 promoter act inconclusive, Rab9 promoter act 2.51µM, ELG1 genotox inconclusive (no result: SMN2 splice up)
c1ccc2c(-n3cccn3)cccc2c1	ELG1 DNA repair inconclusive, FLuc counter 15µM, NPC1 promoter act inconclusive, ELG1 genotox inconclusive
C#CCN1C(=O)S/C(=C\c2ccc(-c3ccc(Cl)c(C(=O)O)c3)o2)C1=O	ELG1 DNA repair inconclusive, FLuc counter 11µM, NPC1 promoter act 0.79µM, Rab9 promoter act 1.8µM, ELG1 genotox 16µM (no result: SMN2 splice up)
CC(=NC1CCCCC1)C1=C(O)c2ccccc2C1=O	ELG1 DNA repair inconclusive, FLuc counter 3.4µM, NPC1 promoter act 2.8µM, Rab9 promoter act 2.8µM, ELG1 genotox inconclusive, SMN2 splice up 16µM
CCOc1ccc(Nc2nc(N)nc(CSC(=S)N3CCOCC3)n2)cc1	ELG1 DNA repair inconclusive, FLuc counter inconclusive, NPC1 promoter act 2.82µM (no result: SMN2 splice up)
CCOc1cc2c(C#N)c(N3CCCCC3)nc(N)c2c(N)n1	FLuc counter 15µM, Rab9 promoter act inconclusive, ELG1 genotox inconclusive
CCOC(=O)c1ccc2ncc(-c3ccccc3)nc2c1	ELG1 DNA repair inconclusive, FLuc counter 5.4µM, NPC1 promoter act 3.2µM, Rab9 promoter act 3.5µM, ELG1 genotox 10µM
COC(=O)c1c(NC(=O)Cc2cccs2)sc(C(=O)N2CCCCC2)c1C	ELG1 DNA repair 26µM
CSCCC(NS(=O)(=O)c1ccc2c(c1)OCCO2)C(=O)N(C)Cc1ccccc1F (stereo not given)	ELG1 DNA repair 16µM (no result: SMN2 splice up)
O=C(/C=C/c1ccc(Cl)cc1Cl)c1nc2ccccc2[nH]1	FLuc counter 0.24µM
COc1cc2ccccc2cc1C(=O)Nc1ccc2oc(-c3cccc(Cl)c3Cl)nc2c1	none (no result: ELG1 DNA repair, NPC1 promoter act, Rab9 promoter act, ELG1 genotox)
Nc1c(C(=O)OCC(=O)Nc2ccc(Cl)cc2[N+](=O)[O-])[nH]c(=O)[nH]c1=O	none (no result: SMN2 splice up)
O=C(CNc1ccc2ccccc2c1)N/N=C/c1cc2ccccc2nc1Cl	FLuc counter 15µM
CCCSc1nnc(-c2c[nH]c3ccccc23)n1C	ELG1 DNA repair inconclusive, FLuc counter 15µM, ELG1 genotox inconclusive
Cc1ccc(-c2csc3ncnc(N4CCN(C(=O)c5ccco5)CC4)c23)cc1	ELG1 DNA repair 16µM (no result: SMN2 splice up)
CCOC(=O)c1cccc(-c2c(-c3ccccc3)ncc3cc(OC)c(OC)cc23)c1	ELG1 DNA repair inconclusive, FLuc counter inconclusive, NPC1 promoter act inconclusive (no result: SMN2 splice up)
COc1ccc(-n2c(C)cc(C(=O)COC(=O)Cc3n[nH]c(=O)c4ccccc34)c2C)cc1	ELG1 DNA repair inconclusive, FLuc counter inconclusive
Cc1onc(-c2ccccc2Cl)c1C(=O)Nc1ccc(OCC(=O)N2CCOCC2)cc1	ELG1 DNA repair 9.2µM
COCCn1c(C)cc(C(=O)COC(=O)c2n[nH]c3ccccc23)c1C	ELG1 DNA repair inconclusive, FLuc counter 0.43µM, NPC1 promoter act 0.4µM, Rab9 promoter act 0.22µM, ELG1 genotox 0.23µM
O=C(Nc1ccc(F)cc1)c1ccc(Cn2cnnn2)cc1	none
COc1ccc(CC2S/C(=N/N=C/c3ccccc3O)NC2=O)cc1 (stereo not given)	ELG1 DNA repair inconclusive, FLuc counter inconclusive (no result: SMN2 splice up)
CC(C)(C)c1ccc(Cn2cnc(-c3ccc([N+](=O)[O-])cc3)c2)cc1	ELG1 DNA repair inconclusive, FLuc counter 19µM, NPC1 promoter act inconclusive, Rab9 promoter act inconclusive, ELG1 genotox inconclusive
COc1cc(C(=O)Oc2ccc3ccc(O)cc3c2)cc(OC)c1OC	ELG1 DNA repair inconclusive, ELG1 genotox inconclusive (no result: SMN2 splice up)
COC(=O)c1ccc(N2NC(=O)/C(=C/c3cc(OC)c(OC)c(OC)c3)C2=O)cc1	ELG1 DNA repair inconclusive, FLuc counter 19µM (no result: SMN2 splice up)
CC(C)(C)NC(=O)NC(=O)CN1CCN(c2ncc(C(F)(F)F)cc2Cl)CC1	ELG1 DNA repair 7.3µM
